Test results published in paper PMC5892938, “SARNAclust: Semi-automatic detection of RNA protein binding motifs from immunoprecipitation data”.
The full ranking holds about 11,000 sequences; the median of “log2 fold change” is about 0.00022, and the highest 2% start at about 0.34. This is one part of the list.

target: GST-SBP-SLBP (stem-loop binding protein) (Homo sapiens, UniProt Q14493 1-270); test: targeted RNA Bind-n-Seq; RBNS binding buffer: 25 mM Tris pH 7.5, 150 mM KCl, 3 mM MgCl2, 0.1% Tween, 0.5 mg/mL BSA, 1 mM DTT; 27 nM protein, 750 pM RNA pool; temperature not stated; high values mean tight binding; conditions: protein: recombinant; tags: N-terminal GST and SBP (pGEX6P1-SBP); structured_RNA
Outline: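 The GST-SBP-tagged protein was expressed in Rosetta(DE3) pLysS E. coli, glutathione-purified and incubated at 27 nM with 750 pM of a designed, T7-transcribed RNA oligo pool in RBNS binding buffer. Bound RNA was reverse transcribed with a 10-nucleotide barcoded primer, PCR-amplified and sequenced on a MiSeq with 200-cycle paired-end reads. Reads were joined with FLASH, aligned with HISAT2 and collapsed by barcode. The binding signal is the DEseq log2 fold change of read counts per sequence.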

| Sequence | binding signal |
| --- | --- |
| GGUCACGUCUCAAUCAACUCUAAAGAGGGGGGGAAAACCCCUUUGCCCUCACUAUCAACAGCUCGCAGUCAAG | 0.331 ± 0.434 log2 fold change |
| GGUCACGUCUCAAUCAACUCCUCAGAGGGGGGGAAAACCCCUUUACCCUCCACCUCAACAGCUCGCAGUCAAG | 0.326 ± 0.442 log2 fold change |
| GGUCACGUCUCAAUCAACUCAAUAGAGGGGGGGAAAACCCCUUUACCCUCCACCUCAACAGCUCGCAGUCAAG | 0.349 ± 0.417 log2 fold change |
| GGUCACGUCUCAAUCAACUCAAUAGAGGGGGGGAAAACCCCUUUACCCUCCAUAUCAACAGCUCGCAGUCAAG | 0.379 ± 0.407 log2 fold change |
| GGUCACGUCUCAAUCAACUCCAUAGAGGGGGGGAAAACCCCUUUACCCUCACAUUCAACAGCUCGCAGUCAAG | 0.32 ± 0.406 log2 fold change |
| GGUCACGUCUCAAUCAACUCCAUAGAGGGGGGGAAAACCCCUUUACCCUCACACUCAACAGCUCGCAGUCAAG | 0.698 ± 0.433 log2 fold change |
| GGUCACGUCUCAAUCAACUCACAAGAGGGGGGGAAAACCCCUUUACCCUCGAUAUCAACAGCUCGCAGUCAAG | 0.383 ± 0.425 log2 fold change |
| GGUCACGUCUCAAUCAACUCUUUAGAGGGGGGGAAAACCCCUUUACCCUCGAUAUCAACAGCUCGCAGUCAAG | 0.336 ± 0.435 log2 fold change |
| GGUCACGUCUCAAUCAACUCAAUAGAGGGGGGGAAAACCCCUUUACCCUCGAUAUCAACAGCUCGCAGUCAAG | 0.435 ± 0.406 log2 fold change |
| GGUCACGUCUCAAUCAACUCCCCAGAGGGGGGGAAAACCCCUUUACCCUCCAUAUCAACAGCUCGCAGUCAAG | 0.573 ± 0.413 log2 fold change |
| GGUCACGUCUCAAUCAACUCCCCAGAGGGGGGGAAAACCCCUUUACCCUCCAUCUCAACAGCUCGCAGUCAAG | 0.313 ± 0.439 log2 fold change |
| GGUCACGUCUCAAUCAACUCUCACGAGGGGGGGAAAACCCCUUUACCCUCAACUUCAACAGCUCGCAGUCAAG | 0.363 ± 0.418 log2 fold change |
| GGUCACGUCUCAAUCAACUCAAACGAGGGGGGGAAAACCCCUUUACCCUCAACUUCAACAGCUCGCAGUCAAG | 0.35 ± 0.421 log2 fold change |
| GGUCACGUCUCAAUCAACUCAAACGAGGGGGGGAAAACCCCUUUACCCUCAUUCUCAACAGCUCGCAGUCAAG | 0.326 ± 0.393 log2 fold change |
| GGUCACGUCUCAAUCAACUCUUACGAGGGGGGGAAAACCCCUUUACCCUCUUCUUCAACAGCUCGCAGUCAAG | 0.477 ± 0.42 log2 fold change |
| GGUCACGUCUCAAUCAACUCUUACGAGGGGGGGAAAACCCCUUUACCCUCACACUCAACAGCUCGCAGUCAAG | 0.321 ± 0.386 log2 fold change |
| GGUCACGUCUCAAUCAACUCUCACGAGGGGGGGAAAACCCCUUUACCCUCUUACUCAACAGCUCGCAGUCAAG | 0.346 ± 0.439 log2 fold change |
| GGUCACGUCUCAAUCAACUCUAACGAGGGGGGGAAAACCCCUUUACCCUCAACUUCAACAGCUCGCAGUCAAG | 0.426 ± 0.419 log2 fold change |

| Sequence | binding signal |
| --- | --- |
| GGUCACGUCUCAAUCAACUCUAACGAGGGGGGGAAAACCCCUUUACCCUCUAUAUCAACAGCUCGCAGUCAAG | 0.308 ± 0.434 log2 fold change |
| GGUCACGUCUCAAUCAACUCAACGGAGGGGGGGAAAACCCCUUUACCCUCAACAUCAACAGCUCGCAGUCAAG | 0.308 ± 0.444 log2 fold change |
| GGUCACGUCUCAAUCAACUCCUUCGAGGGGGGGAAAACCCCUUUACCCUCACCUUCAACAGCUCGCAGUCAAG | 0.36 ± 0.426 log2 fold change |
| GGUCACGUCUCAAUCAACUCCUUCGAGGGGGGGAAAACCCCUUUACCCUCUUAAUCAACAGCUCGCAGUCAAG | 0.305 ± 0.422 log2 fold change |
| GGUCACGUCUCAAUCAACUCUUUCGAGGGGGGGAAAACCCCUUUACCCUCAUACUCAACAGCUCGCAGUCAAG | 0.524 ± 0.429 log2 fold change |
| GGUCACGUCUCAAUCAACUCCUUCGAGGGGGGGAAAACCCCUUUACCCUCACAAUCAACAGCUCGCAGUCAAG | 0.304 ± 0.425 log2 fold change |
| GGUCACGUCUCAAUCAACUCUUCGGAGGGGGGGAAAACCCCUUUACCCUCAAUCUCAACAGCUCGCAGUCAAG | 0.453 ± 0.428 log2 fold change |
| GGUCACGUCUCAAUCAACUCCUUCGAGGGGGGGAAAACCCCUUUACCCUCUUCAUCAACAGCUCGCAGUCAAG | 0.429 ± 0.434 log2 fold change |
| GGUCACGUCUCAAUCAACUCUUUCGAGGGGGGGAAAACCCCUUUACCCUCAUAAUCAACAGCUCGCAGUCAAG | 0.336 ± 0.429 log2 fold change |
| GGUCACGUCUCAAUCAACUCAAUCGAGGGGGGGAAAACCCCUUUACCCUCACCUUCAACAGCUCGCAGUCAAG | 0.499 ± 0.434 log2 fold change |
| GGUCACGUCUCAAUCAACUCAAUUUCCAGGGAAAGCCCUGGUAUACUCAACAGCUCGCAGUCAAG | 0.343 ± 0.255 log2 fold change |
| GGUCACGUCUCAAUCAACUCAACUCCCAGGGAAAGCCCUGGUAUACUCAACAGCUCGCAGUCAAG | 0.301 ± 0.289 log2 fold change |
| GGUCACGUCUCAAUCAACUCUACUUCCAGGGAAACCCCUGGUAUACUCAACAGCUCGCAGUCAAG | 0.362 ± 0.285 log2 fold change |
| GGUCACGUCUCAAUCAACUCAACUUCCAGGGAAAACCCUGGUAUACUCAACAGCUCGCAGUCAAG | 0.373 ± 0.293 log2 fold change |
| GGUCACGUCUCAAUCAACUCGCAAGAGGGGGGGAAAACCCCUUUACCCUCAAAUUCAACAGCUCGCAGUCAAG | 0.308 ± 0.444 log2 fold change |
| GGUCACGUCUCAAUCAACUCACUAGAGGGGGGGAAAACCCCUUUACCCUCAAUUUCAACAGCUCGCAGUCAAG | 0.352 ± 0.409 log2 fold change |
| GGUCACGUCUCAAUCAACUCUCUAGAGGGGGGGAAAACCCCUUUACCCUCACUUUCAACAGCUCGCAGUCAAG | 0.308 ± 0.399 log2 fold change |
| GGUCACGUCUCAAUCAACUCGCAAGAGGGGGGGAAAACCCCUUUACCCUCAAUUUCAACAGCUCGCAGUCAAG | 0.343 ± 0.444 log2 fold change |
